# Source: PubChem BioAssay AID588664 (The Scripps Research Institute Molecular Screening Center, 2011)
# The whole screen tested about 360,000 compounds, of which about 1,400 (0.39%) were called active. What follows is part of a selection rich in actives, with near analogues and random picks from the rest. Values without a mark were called inactive. No stated cut-off is given here; in the data, active means inhibition above about 5% (passing the limit was not always enough); inactive means the rest.
# Target: Tyrosine-protein kinase ABL1 (Homo sapiens) + Ras and Rab interactor 1 (Homo sapiens) (UniProt P00519+Q13671)
# Sequence (P00519 whole entry, looked up): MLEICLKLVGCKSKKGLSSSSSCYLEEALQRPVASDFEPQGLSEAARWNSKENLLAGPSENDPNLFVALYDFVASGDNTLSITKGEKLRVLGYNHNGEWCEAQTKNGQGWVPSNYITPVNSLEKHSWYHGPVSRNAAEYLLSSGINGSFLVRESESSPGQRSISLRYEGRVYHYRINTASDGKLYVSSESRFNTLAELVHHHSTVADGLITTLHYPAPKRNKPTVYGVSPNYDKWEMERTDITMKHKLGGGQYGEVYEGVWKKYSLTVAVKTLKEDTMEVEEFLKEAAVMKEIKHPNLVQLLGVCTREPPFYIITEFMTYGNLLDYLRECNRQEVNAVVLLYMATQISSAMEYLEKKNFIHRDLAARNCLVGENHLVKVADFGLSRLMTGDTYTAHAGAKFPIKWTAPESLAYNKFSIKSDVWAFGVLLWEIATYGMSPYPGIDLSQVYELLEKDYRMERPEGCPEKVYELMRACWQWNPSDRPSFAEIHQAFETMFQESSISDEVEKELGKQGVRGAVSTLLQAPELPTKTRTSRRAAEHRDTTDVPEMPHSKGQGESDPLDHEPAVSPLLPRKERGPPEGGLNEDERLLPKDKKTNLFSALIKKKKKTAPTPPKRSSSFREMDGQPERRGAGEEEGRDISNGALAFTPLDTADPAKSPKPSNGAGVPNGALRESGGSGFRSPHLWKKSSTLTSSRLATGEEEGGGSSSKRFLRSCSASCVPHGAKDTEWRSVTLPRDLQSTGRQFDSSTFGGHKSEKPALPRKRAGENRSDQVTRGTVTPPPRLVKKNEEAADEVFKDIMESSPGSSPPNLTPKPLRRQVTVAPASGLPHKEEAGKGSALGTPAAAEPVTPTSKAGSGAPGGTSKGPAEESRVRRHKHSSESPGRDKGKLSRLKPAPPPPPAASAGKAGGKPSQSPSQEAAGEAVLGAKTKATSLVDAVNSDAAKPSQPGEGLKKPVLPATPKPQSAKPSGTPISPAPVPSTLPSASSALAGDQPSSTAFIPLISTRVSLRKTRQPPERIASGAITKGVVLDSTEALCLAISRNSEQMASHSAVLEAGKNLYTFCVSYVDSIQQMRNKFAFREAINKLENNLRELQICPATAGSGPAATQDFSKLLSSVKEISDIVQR
# Sequence (Q13671 whole entry, looked up): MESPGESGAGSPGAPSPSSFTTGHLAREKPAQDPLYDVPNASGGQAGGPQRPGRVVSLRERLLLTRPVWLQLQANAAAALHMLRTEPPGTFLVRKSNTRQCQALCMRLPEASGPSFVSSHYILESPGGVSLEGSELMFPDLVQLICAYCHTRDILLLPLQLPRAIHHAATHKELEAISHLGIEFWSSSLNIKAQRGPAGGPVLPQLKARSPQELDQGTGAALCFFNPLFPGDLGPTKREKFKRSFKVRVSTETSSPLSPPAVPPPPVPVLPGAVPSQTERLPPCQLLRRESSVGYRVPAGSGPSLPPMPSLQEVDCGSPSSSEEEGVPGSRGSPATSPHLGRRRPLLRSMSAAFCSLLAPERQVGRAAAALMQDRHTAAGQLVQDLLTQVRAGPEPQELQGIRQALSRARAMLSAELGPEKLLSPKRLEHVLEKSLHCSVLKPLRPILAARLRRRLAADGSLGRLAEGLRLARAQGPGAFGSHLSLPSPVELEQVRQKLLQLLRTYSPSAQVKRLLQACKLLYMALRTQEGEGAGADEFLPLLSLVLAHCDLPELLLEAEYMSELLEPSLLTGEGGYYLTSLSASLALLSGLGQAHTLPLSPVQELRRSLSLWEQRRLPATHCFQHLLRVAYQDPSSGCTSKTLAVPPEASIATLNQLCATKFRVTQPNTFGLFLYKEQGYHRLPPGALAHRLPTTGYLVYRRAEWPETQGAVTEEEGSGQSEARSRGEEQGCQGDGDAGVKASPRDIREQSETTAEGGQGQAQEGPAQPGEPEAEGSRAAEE
# Assay: disruptors of human Abl and Rin1 association – biochemical, TR-FRET, primary screen (AID 588664)
# Details: TR-FRET Rin1/Abl binding, at 7.35 µM, active compounds read high
row,Structure (SMILES),inhibition
1,C=CCn1c2ccccc2c2nnc(SC(CC)C(=O)Nc3nc(C)c(C(=O)OCC)s3)nc21 (configuration not stated),2.82%
2,O=c1c2c(nc3n1CCCCC3)sc1c(O)cccc12,12.3% (active)
3,COc1ccc(N2C(=O)C3CCCN3C2c2cc(OC)c(OC)cc2OC)cc1 (configuration not stated),-1.54%
4,COCCNc1nc(-n2nc(C)cc2C)nc2sc3c(c12)CCCC3,-2.91%
5,CC12CCC(=O)C=C1CCC1C2C(O)CC2(C)C1CCC2(O)C(O)CO (configuration not stated),4.13%
6,CSc1ncnc2c1ncn2CCCNCC1CCCCC1,-2.89%
7,O=C(Oc1c(-c2ccco2)oc2ccccc2c1=O)c1cccnc1,0.23%
8,CC(C)Cn1cnc2c1c(=O)n(CC(O)c1ccccc1)c(=O)n2CC(C)C (configuration not stated),2.26%
9,Oc1c(C(c2ccccn2)N2CCOCC2)ccc2cccnc12 (configuration not stated),27% (active)
10,CC(CCO)Nc1nc2c([nH]1)c(=O)n(C)c(=O)n2C (configuration not stated),7.16% (active)
11,Cc1ccc(C(NC(=O)C2CCN(CCOc3ccc(Cl)cc3Cl)CC2)c2ccccn2)cc1 (configuration not stated),9.27% (active)
12,COc1ccc(C)cc1NC(=S)N1CCOCC1,-0.53%
13,CCOC(=O)COc1nc(C)cc(C(F)(F)F)c1C#N,0.37%
14,CCOc1ccc(CNC(=O)C2CCCN(c3nnc(C)c4c(C)n(-c5ccccc5)nc34)C2)cc1 (configuration not stated),20.2% (active)
15,CCc1cc2c(NC(Cc3ccccc3)C(=O)O)ncnc2s1 (configuration not stated),-0.92%
16,CCOC(=O)C(CCOc1cccc(CC)c1)C(=O)OCC,0.47%
17,CCc1ccc(CN(C)C(C)C(=O)Nc2ccc(S(=O)(=O)N3CCCC3)cc2)cc1 (configuration not stated),12.4% (active)
18,O=C(COc1ccc(S(=O)(=O)NCc2ccccc2)cc1)N1CCOCC1,-6.66%
19,Cn1cc(CN2CCCC(CO)C2)c(-c2ccc(Oc3ccccc3)cc2)n1 (configuration not stated),1.99%

row,Structure (SMILES),inhibition
1,C[C@@H]1CN([C@@H](C)CO)C(=O)CCCn2nncc2CO[C@H]1CN(C)C(=O)Nc1ccc(C(F)(F)F)cc1,-1.77%
2,Nc1ncnc2c1ncn2[C@@H]1O[C@H](CNS(=O)(=O)c2ccc(-c3ccno3)s2)[C@@H](O)[C@H]1O,-1.25%
3,CC1=C[C@H]2Cc3cc(C)cc(C)c3S(=O)(=O)[C@@H]2C=C1,3.36%
4,C/C=C/C(=O)Nc1nnc(C(C)C)s1,-0.75%
5,CCOC(=O)N1CCC(NC(=O)CCc2ccccc2)CC1,-0.75%
6,CCOC(=O)N1CCN(C(=O)C2CCN(Cc3ccc(OC)cc3OC)CC2)CC1,0.29%
7,O=c1oc2ccccc2cc1-c1cn(-c2ccccc2)c(=S)[nH]1,-2.16%
8,Cc1cccc(C)c1NC(=O)CSc1nnc(-c2ccccc2)n1Cc1ccc2c(c1)OCO2,8.78%
9,CC(C)Nc1ncnc2c1ncn2[C@H]1CN(Cc2ccncc2)C[C@@H](CO)O1,3.54%
10,CC(C)CNS(=O)(=O)c1ccc(C(=O)Nc2ccc3c(c2)OCO3)cc1,12.8% (active)
11,COc1cccc2c(O)cc(=O)n(C)c12,-0.91%
12,NC(=O)C1CCN(C(=O)c2cn(-c3ccccc3)nc2-c2cccnc2)CC1,2.02%
13,COc1ccc(-c2c(C)nn3c(N4CCC(C(=O)N5CCCCC5)CC4)cc(C)nc23)cc1OC,-0.97%
14,O=C(NC(=S)Nc1ccc(Br)cc1F)C1CCCCC1,6.29%
15,Cc1c(C(=O)Nc2ccccc2)sc2nc3n(c(=O)c12)CCCCC3,-0.6%
16,O=C1NC[C@@H](c2ccccc2)OC(=O)[C@H](Cc2ccc(F)cc2)CC/C=C/C[C@H]1CC(=O)N(CCO)Cc1ccccc1,-0.64%
17,COc1ccc([N+](=O)[O-])cc1NC(=O)COC(=O)/C=C/c1ccco1,-3.75%
18,Cc1cnc(C)c(N2CCN(C(=O)C3CCC(=O)N(CCc4cccc(F)c4)C3)CC2)n1 (configuration not stated),-0.04%
